Screening results as filed in PubChem BioAssay.
Compounds with a hit are over-represented: about 2.8% of the library has one in this group of screens.
Shn3 3UTR inh: Schnurri-3 reporter inhibition in Clone20 osteoblasts. 360,000 compounds, 0.52% hits. inhibition, % at 12.5 µM. Clone20 osteoblast Shn3 3'UTR firefly luciferase, 24 h;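 active = mean inhibition of at least 75% with every replicate also reaching 75%; inconclusive = mean inhibition at least 75% but some replicate below; inactive = mean inhibition below 75%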
EBV LMP1 NFkB: reduces LMP1-driven NF-kappaB luciferase signal. LMP1-induced NF-kappaB luciferase reporter cells, luminescence. inhibition, % at 12.5 µM. 350,000 compounds, 0.69% hits; in the data active = inhibition above about 41%; inconclusive = no clear call, values can overlap the other calls
PAX8 inh HTS: lowers PAX8-driven luciferase in RMG-I cells; RMG-I TPO-luciferase reporter, SteadyGlo, 24 h; inhibition, % at 12.6 µM; 360,000 compounds, 1.2% hits; AID 652154;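 active = mean replicate inhibition at least 60% with every replicate also reaching 60%; inconclusive = only one of the two criteria is met; inactive = mean below 60% and not all replicates reaching 60%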;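 also: luciferase light reporting Pax8 driven TPO promoter activity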
HIF-2a inh: inhibitors of HIF-2a; 786-0 RCC cells HIF-2a reporter, luciferase luminescence, overnight; inhibition, % at 18.8 µM; 360,000 compounds, 0.72% hits;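 active = inhibition of the luminescence signal of 40% or more relative to plate controls, in a single-dose primary screen at 18.75 µM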
Peg3 promoter: reduces Peg3 promoter-driven luciferase expression in HeLa; 360,000 compounds, 1.7% hits; AID 588405; HeLa PEG-Prom luciferase reporter, luminescence, overnight; inhibition, % at 20 µM;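 active = inhibition of at least 50% at 20 µM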
TRPM1 prom inh: reduces MITF-dependent TRPM1 promoter luciferase signal. SK-MEL-5 TRPM1 promoter luciferase, 24 h. inhibition, % at 12.5 µM. 330,000 compounds, 0.83% hits;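 active = mean inhibition across replicates of 60% or more, whatever share of single replicates reaches that level; inconclusive = some that reach 60%, reason not given; inactive = mean inhibition across replicates below 60%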
Hits are given with their value; 0 = inactive; ? = inconclusive; - = not tested or not shown; ! = not confirmed by another sample.

SMILES | Shn3 3UTR inh | EBV LMP1 NFkB | PAX8 inh HTS | HIF-2a inh | Peg3 promoter | TRPM1 prom inh
COc1ccc(C#Cc2ccc3c(c2)[C@@H]2[C@@H](CCN2S(=O)(=O)c2cccc(OC)c2)[C@@H](CO)N3)cc1 | - | - | 0 | - | - | -
N#C/C(=C\c1cccs1)C(=O)c1ccccc1Cl | - | - | 64 | - | - | -
O=C([C@H]1[C@H](CO)[C@H]2Cn3c(ccc(C4=CCCCC4)c3=O)[C@H]2N1Cc1nccs1)N1CCCCC1 | - | - | 0 | - | - | -
N#CCCNC(=O)Cn1c(COc2ccc(Cl)cc2)nc2ccccc21 | 0 | 0 | 69.7 | 0 | 0 | 0
COCC#Cc1cnc2c(c1)C(=O)N([C@H](C)CO)C[C@H](C)[C@@H](CN(C)C(=O)Cc1ccccc1)O2 | - | - | 0 | - | - | -
CCCCn1c(NC(=O)c2ccccc2)nc2ccccc21 | 0 | 0 | - | 0 | 0 | 0
COc1ccc([Si](C)(C)[C@H]2[C@H](CCO)O[C@@]3(C(=O)N(Cc4ccccc4)c4ccc(N5CCOC5=O)cc43)[C@@H]2C)cc1 | - | - | 0 | - | - | -
COCCN1Cc2cccc(C(=O)Nc3ccc4c(c3)OCCO4)c2C1=O | 86.9 | 0 | 0 | 0 | 0 | 0
COc1ccc(/C=C2\SC(=S)N(CCCC(=O)Nc3cc(C)on3)C2=O)cc1OC | 0 | 0 | 0 | 0 | 0 | 0
C#CCN(C[C@@H]1[C@@H](OC(=O)NCc2ccc(OC)c(OC)c2)[C@@H](OC(=O)NCc2ccc(OC)c(OC)c2)Cn2c(=O)n(CCCCCC)c(=O)n21)S(=O)(=O)c1ccc(C)cc1 | 0 | 0 | 0 | 0 | 0 | -
Cc1ccc(SCc2cc(=O)[nH]c(Nc3nc(C)c4ccc(C)cc4n3)n2)cc1 | 0 | 0 | 0 | 0 | 0 | 0
CS(=O)(=O)Nc1ccc2c(c1)[C@@H]1C[C@@H](CC(=O)NCc3ccc(Oc4ccccc4)cc3)O[C@H](CO)[C@@H]1O2 | - | - | 0 | - | - | -
O=C(/C=C/c1ccc(O)c([N+](=O)[O-])c1)c1ccc2ccccc2c1 | 0 | ? | 0 | 0 | 0 | 0
CN(Cc1ccccc1)C(=O)c1ccc(Nc2nc(C(N)COCc3ccccc3)cs2)nc1 (centres undefined) | 0 | - | 0 | 0 | 0 | -
CCN(CC)c1ccc(/C=C2\SC(=O)N(C(C)C)C2=O)o1 | 97 | - | - | 0 | 89 | -
CCc1nnc(NC(=O)c2nc(S(=O)(=O)Cc3ccccc3)ncc2Cl)s1 | 98 | 0 | 0 | 54 | 104 | 80
O=C(Cc1csc(Nc2nc(=S)[nH]c3ccccc23)n1)NCc1cccc(Cl)c1 | 0 | 0 | - | 0 | 0 | 0
CCc1cc(OCCN(C)C)ccc1Cl | 0 | 0 | 0 | 0 | 0 | 0
CO[C@@H]1CN(C)C(=O)c2cc(NS(=O)(=O)C3CCCCC3)ccc2OC[C@H](C)NC[C@@H]1C | - | - | 0 | - | - | -
O=C(NNC(=O)C1CCN(S(=O)(=O)c2cccc(C(F)(F)F)c2)CC1)C1CC1 | 0 | 0 | 0 | 0 | 0 | 0
CCc1cc(-c2n[nH]c(C)c2-c2nc3ccccc3n2C)c(O)cc1O | 0 | 0 | 119.8 | 0 | 0 | 0
CCOC(=O)c1c(-c2ccccc2)oc2cc(CN(C)C)c(O)c(CN(C)C)c12 | 94 | 0 | - | 0 | 68 | 0
Cc1ccccc1C1=NC(C(F)(F)F)(C(F)(F)F)c2c(n(C)c(=O)n(C)c2=O)N1 | 0 | 0 | 0 | 0 | 0 | 0
NC(=O)C1CCN(C2=C(NS(=O)(=O)c3ccc(Br)cc3)C(=O)c3ccccc3C2=O)CC1 | 0 | 0 | 0 | 0 | 0 | 68
CCOC(=O)C(C(=O)OCC)c1cc(Br)c2noc3c2c1C(=O)c1ccccc1-3 | 99 | 0 | - | 0 | 113 | 95
SMILES | Shn3 3UTR inh | EBV LMP1 NFkB | PAX8 inh HTS | HIF-2a inh | Peg3 promoter | TRPM1 prom inh
O=C(C[C@@H]1C[C@@H]2c3cc(NC(=O)C4CCC4)ccc3O[C@@H]2[C@@H](CO)O1)NCc1ccc(-c2ccccc2)cc1 | - | - | 69.6 | - | - | -
O=C(CSc1n[nH]c(-c2ccccn2)n1)Nc1cccc(Cl)c1 | 92 | 0 | - | 0 | 0 | 0
CCNC(=S)NN=C1c2ccccc2-c2ccccc21 | 0 | 0 | 0 | 0 | 0 | 0
COC(=O)C[C@@H]1CC[C@@H](NS(=O)(=O)c2ccccc2F)[C@H](CO)O1 | - | - | 0 | - | - | -
COc1cc2c3nnc(-c4ccccc4)c-3cn(Cc3ccc(F)cc3)c2cc1OC | 0 | 0 | 0 | 0 | 0 | 0
Cc1cc(C)n(-c2cccc(Cl)c2C#N)n1 | - | 0 | 0 | 0 | 0 | 0
O=C(O)C(Cc1ccccc1)N1C(=O)c2cccc3cccc(c23)C1=O (centres undefined) | 0 | 0 | 0 | 0 | 0 | 0
CCCNC(=O)N1[C@H](CO)[C@@H]2c3ccccc3N(C(=O)CC)C[C@@H]21 | - | - | 0 | - | - | -
CCOC(=O)CSC1=NC(=O)/C(=C/c2ccc(OC)cc2)S1 | 0 | 0 | - | 74 | 102 | 82
Cn1cccc1-c1cc(C(=O)N2CCc3c([nH]c4ccccc34)C2c2ccccn2)[nH]n1 (centres undefined) | 0 | 55 | 0 | 0 | 0 | 0
C[C@@H]1CN([C@H](C)CO)C(=O)c2cc(NC(=O)CCCN(C)C)ccc2O[C@@H](C)CCCCO[C@@H]1CN(C)Cc1ccc2c(c1)OCO2 | - | - | 0 | - | - | -
Oc1ccc(C[C@H]2CN([C@@H](Cc3ccccc3)CN3CCCC3CN3C(=S)NC[C@@H]3Cc3ccccc3)C(=S)N2CC2CCCCC2)cc1 (some centres undefined) | - | - | 0 | 0 | - | -
CCc1ccc(/C=C2\SC(=S)N(CCCC(=O)N(CCO)c3ccccc3)C2=O)cc1 | 0 | 0 | 94 | 65 | 76 | -
Cc1cc(N2CCN(C(=O)c3ccco3)CC2)n2ncc(-c3ccccc3)c2n1 | 0 | 0 | - | 0 | 0 | 0
N=C(N)SCc1cn(-c2ccccc2)nc1-c1ccc(Br)cc1 | ? | 0 | 0 | 0 | 108.2 | 0
Cc1ccc(-c2nc(N=Nc3ccc(O)cc3)n[nH]2)cc1 | 0 | 0 | - | 0 | 67.8 | 0
COc1ccc(-c2nc(-c3ccccn3)ncc2S(C)(=O)=O)cc1 | 0 | 0 | 0 | 0 | 0 | 0
Cc1cccc(Cn2c(Cc3ccccc3)nc3ccccc32)c1 | 0 | 0 | 69 | 0 | 0 | 0
CC1CCCC(C)N1CCCNC(=O)c1ccc2c(c1)NC(=O)c1ccccc1S2 (centres undefined) | 0 | 0 | 0 | 0 | 0 | 0
O=C(CSc1nc2ncc(Cl)cc2[nH]1)N1CCOCC1 | 85.8 | 0 | 0 | 0 | 0 | 0
O=C(CN1C(=O)c2ccccc2S1(=O)=O)c1ccccc1 | 0 | 61 | - | 46 | 53 | 0
O=C(COc1cccc(NC(=O)c2cccc([N+](=O)[O-])c2)c1)c1ccc(Br)cc1 | 0 | 0 | - | 0 | 50 | 0
O=C(Nc1nc2ccccc2[nH]1)c1ccc(OC(F)F)cc1 | 0 | 0 | 0 | 0 | 0 | 0
Cc1ccc2nc(Nc3nc(-c4ccccc4)cc(=O)[nH]3)nc(C)c2c1 | 0 | 0 | - | 0 | 0 | 0
